Consider 42 sequences from paper PMC7819943, “Rice protein-binding microarrays: a tool to detect cis-acting elements near promoter regions in rice”.

Whole data set: some 39,000 sequences, median “fluorescence intensity (a.u.)” near 4,300, cut for the highest 2% near 39,000. Many of the other results were omitted from the sample, so the highest values are more common in it than they were.

The target in this test is T1, OsSMF1 (Oryza sativa, UniProt Q6ZLB0 1-436).
T1 sequence: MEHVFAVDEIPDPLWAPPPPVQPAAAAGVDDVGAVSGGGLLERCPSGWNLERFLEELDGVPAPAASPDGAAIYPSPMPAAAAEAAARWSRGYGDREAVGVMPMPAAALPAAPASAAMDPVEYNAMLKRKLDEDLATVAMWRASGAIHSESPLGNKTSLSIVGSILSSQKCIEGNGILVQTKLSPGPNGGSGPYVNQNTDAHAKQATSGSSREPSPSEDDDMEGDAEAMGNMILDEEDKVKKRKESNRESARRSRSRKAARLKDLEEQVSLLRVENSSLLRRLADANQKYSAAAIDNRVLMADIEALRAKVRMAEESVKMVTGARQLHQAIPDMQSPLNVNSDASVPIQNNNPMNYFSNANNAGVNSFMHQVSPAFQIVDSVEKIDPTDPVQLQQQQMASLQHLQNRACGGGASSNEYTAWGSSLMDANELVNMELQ
Description: protein-binding microarray (RPBM); PBS, 2% BSA, 51.3 ng/ul salmon testes DNA, 50 uM zinc acetate, 200 nM TF, 25 C, 1 h; high values mean tight binding. As to conditions: protein: recombinant; tags: N-terminal polyhistidine and DsRed monomer fusion (pET32a); chain copies: 2; label: CyDye5-dUTP incorporated in the synthesized complementary strand; 3' TTTTT single-stranded linker to array surface; dsDNA, one strand shown. In outline: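 Transcription factors were each fused at the N-terminus to a polyhistidine tag plus DsRed and expressed in E. coli BL21-CodonPlus before Ni–NTA purification. Binding to a double-stranded custom Agilent array was carried out with 200 nM protein at 25 °C for 1 h in PBS, 2% BSA, salmon testes DNA and 50 µM zinc acetate. The binding signal is per-feature fluorescence intensity, in arbitrary units, on an Axon 4000B scanner.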
As to “CCCACGGGATTGTCGGTCCCTCGTTTTGGTGATGCAGGACCGGAGTCACCTAGTGCAG”, the binding signal is 3570 fluorescence intensity (a.u.).
The value for “GAGTTTAATTAATTAATTTCTTAAAATTGATGTCATCACACGGAGTCACCTAGTGCAG” was 3140 fluorescence intensity (a.u.); that for “ATTTGTAAACAATGTTACTATCACTTTATCAGATGAAGAACGGAGTCACCTAGTGCAG” was 34600 fluorescence intensity (a.u.); that for “AACCTCCATCTCCCGCCCAGTGCCGCCGCGCCACGTCACCCGGAGTCACCTAGTGCAG” was 39100 fluorescence intensity (a.u.).
In the case of “TTATCTCCAATTTAAGCAACCAGAGGAATATATATGCTTGCGGAGTCACCTAGTGCAG”, the binding signal is 53500 fluorescence intensity (a.u.).
Regarding “AGCGTCGCGCCGCGCCACGCCACGCCACGCCACCCCACCACGGAGTCACCTAGTGCAG”, the binding signal is 5830 fluorescence intensity (a.u.).
The value for “ACTTAATAAAATCAAACGTCACAGTTCCGTACTTTTCAGTCGGAGTCACCTAGTGCAG” was 35900 fluorescence intensity (a.u.).
The value for “GGAAAGGCGCCACGTAATAAATAGAAACAGACTCAGCACTCGGAGTCACCTAGTGCAG” was 6760 fluorescence intensity (a.u.); that for “AATCTGCACCGGTTTTGATAGTTAAGGGACTAATTGTATCCGGAGTCACCTAGTGCAG” was 41700 fluorescence intensity (a.u.); that for “TGTTCATCCAAGGAGATTATCAGGTTGTTTGTATATATAACGGAGTCACCTAGTGCAG” was 26400 fluorescence intensity (a.u.).
The value for “AGGAATGCATTTGTGGTGGGTGCAGGTGCGCGGGTGGCGACGGAGTCACCTAGTGCAG” was 3340 fluorescence intensity (a.u.); that for “AAATGTAGTTGTAAAATCCACAAAATAGTCTAGTCAGAAGCGGAGTCACCTAGTGCAG” was 3340 fluorescence intensity (a.u.); that for “GCAATTCACTCCAGTTCACTTTGCCAGCTTGTCTCTCTGACGGAGTCACCTAGTGCAG” was 3520 fluorescence intensity (a.u.).
As for “TCAGCAGTAAAGGACAGAAGGCGAAAAGATTTGAGATCTTCGGAGTCACCTAGTGCAG”, the binding signal was 65500 fluorescence intensity (a.u.).
For “CAACATTAGCAATTAAAATTGCGGGTTATTTGTAAAAGTCCGGAGTCACCTAGTGCAG”, the binding signal was 32000 fluorescence intensity (a.u.).
The value for “GCGGCGGTGTCTCGCGCCGCCAGCCTACAAATGGGGAGAGCGGAGTCACCTAGTGCAG” was 40300 fluorescence intensity (a.u.); that for “TATTTTGGAAAATGAGTCACAGGGTTATTGTAGCTTTGAACGGAGTCACCTAGTGCAG” was 9390 fluorescence intensity (a.u.).
The value for “CTTCCACTGACATGACACCAAGAGACCACTTTCTTTAATTCGGAGTCACCTAGTGCAG” was 3250 fluorescence intensity (a.u.); that for “CCGGGCTACCATCGCGGCGACGAAACGTGCATCATCATCCCGGAGTCACCTAGTGCAG” was 3850 fluorescence intensity (a.u.); that for “TTTCTGCGCTACGTGCTCGCCATGTCGTCCTCGTCACAAACGGAGTCACCTAGTGCAG” was 5120 fluorescence intensity (a.u.).
For “AATCTACTTCCTCCGTTTTATGTTATAAGACTTTCTAGCACGGAGTCACCTAGTGCAG”, the binding signal is 3140 fluorescence intensity (a.u.).
The value for “ATGGACTGTTTTGTCAACTAAGTAATGCATGACACGTGGACGGAGTCACCTAGTGCAG” was 14500 fluorescence intensity (a.u.); that for “ACGATCGGTGACGACGAGCGACGACGCGGCATGAAGACGCCGGAGTCACCTAGTGCAG” was 3300 fluorescence intensity (a.u.).
For “GGGCTCCATAATAGAGTGCCACACTAGCATGTTACGATATCGGAGTCACCTAGTGCAG”, the binding signal was 3510 fluorescence intensity (a.u.).
The value for “TTTTCTTCTGTTCGTGTGCGTGCTCGCGCCTTTCTTGCTTCGGAGTCACCTAGTGCAG” was 4250 fluorescence intensity (a.u.); that for “TTTGCGATGCTGACTGGTCTGAGAGCCTTGATCCGATGGTCGGAGTCACCTAGTGCAG” was 44800 fluorescence intensity (a.u.).
Consider “GCAAACAAAATATACCTGCCAAGTCAACTTCACGGCCGGACGGAGTCACCTAGTGCAG”, for which the binding signal was 4280 fluorescence intensity (a.u.).
The value for “TCCTTCTATATGTTTGCACTTACGTGGGCCGTATTTATGCCGGAGTCACCTAGTGCAG” was 9040 fluorescence intensity (a.u.).
The value for “AGTAGCAAAACCTGTTTGTAGAGGAAATTATTATAGTGTTCGGAGTCACCTAGTGCAG” was 53700 fluorescence intensity (a.u.); that for “ATTCGTCTGAAAATTGTGTTTCACATGCGTCATTTCTCTACGGAGTCACCTAGTGCAG” was 5080 fluorescence intensity (a.u.); that for “GCTGTTGGTTGGTGCCACATCCCACGCTGCCATGCCATGCCGGAGTCACCTAGTGCAG” was 4910 fluorescence intensity (a.u.).
The value for “GCCACACCCACACTGACACACATATACAAGCCAGAGAGATCGGAGTCACCTAGTGCAG” was 3280 fluorescence intensity (a.u.); that for “GTTGACATATGGATCCTGGTGTTATCGACTCAATGTAGAGCGGAGTCACCTAGTGCAG” was 5150 fluorescence intensity (a.u.); that for “TAAGCTAACCTTGTACTAAGATGTGACACATCCAAGTACACGGAGTCACCTAGTGCAG” was 3630 fluorescence intensity (a.u.).
With “TGCCCGGCTCGGCTACCCCGTCGCCACCGCCGTTCGTTTCCGGAGTCACCTAGTGCAG”, the binding signal is 3190 fluorescence intensity (a.u.).
Consider “ACACGGCCTATAAATATCTAACCATCCTTTGCCTGTCGAGCGGAGTCACCTAGTGCAG”, for which the binding signal is 4970 fluorescence intensity (a.u.).
The value for “GACTAATCAAACAATTTCCCTCGCTATTAGTCACTGACAGCGGAGTCACCTAGTGCAG” was 3590 fluorescence intensity (a.u.); that for “GTTTATTCCAAGTGGTGGATGCTGATGAATTAAGTATATACGGAGTCACCTAGTGCAG” was 3140 fluorescence intensity (a.u.); that for “CAAAAGGGAATGCTTTAGGCAGATCATGGAGATAAAGACTCGGAGTCACCTAGTGCAG” was 39000 fluorescence intensity (a.u.).
The value for “TCCCAATTGACTAGAGGATGCTTCAGAGATGAAAACATGGCGGAGTCACCTAGTGCAG” was 3190 fluorescence intensity (a.u.).
The value for “ACAAAGGAGAAGAAGCCATGATGTGGAGTTGGCCGGTGGCCGGAGTCACCTAGTGCAG” was 3800 fluorescence intensity (a.u.).
“TTCATAAAACTCCACCTGATCCGAATTACTCTACCAATAACGGAGTCACCTAGTGCAG”: the binding signal is 4490 fluorescence intensity (a.u.).
